Reference: PubChem BioAssay (Tox21)
Records with an inconclusive call do not appear. Where a call stands in place of a potency, no number is given. Active and inactive are the calls of the source. Calls follow the shape of the full dose curve.

Experiment: p53 small molecule agonists, cell-based qHTS assay: qHTS cell viability counter screen (AID 1963581); also: nearly all actives have a fitted effect of over 45% in size
Conditions: p53RE-bla HCT-116 viability, ATP luminescence, 16 h; series mostly up to 66 µM
Text: National Center for Advancing Translational Sciences [NCATS]
Division of Preclinical Innovation [DPI]
U.S. Environmental Protection Agency [EPA]
National Institutes of Environmental Health Sciences [NIEHS]
National Toxicology Program [NTP]
U.S. Food and Drug Administration [FDA]
p53, a tumor suppressor protein, is activated following cellular insult, including DNA damage and other cellular stresses. The activation of p53 regulates cell fate by inducing DNA repair, cell cycle arrest, apoptosis, or cellular senescence. The activation of p53, therefore, is a good indicator of DNA damage and other cellular stresses. The CellSensor p53RE-bla HCT-116 cell line (Invitrogen) contains a stably integrated beta-lactamase reporter gene under control of the p53 response elements. The activation of the reporter gene under culture conditions can be detected by fluorescence intensity. This cell line was used to screen the Tox21 compound library in a 1536-well plate format and to identify agonists that activate the p53 signaling pathway. The cytotoxicity of the Tox21 compound library against the p53 RE-bla HCT-116 cell line was tested in parallel by measuring the intra cellular ATP content in the same wells.
Tox21 Assay Protocol Summary:
The p53RE-bla cells were dispensed at 4,000 cells/5 ul/well in 1536-well black wall/clear bottom plates using a Multidrop dispenser. After the assay plates were incubated at a 37 C/5% CO2 incubator for 5 hours, 23 nL of compounds dissolved in DMSO, positive controls or DMSO only was transferred to the assay plate by a pin tool. The plates were incubated at 37 C for 16 hours. After 1 uL of LiveBLAzerTM B/G FRET substrate was added using a Flying Reagent Dispenser, the plates were incubated at room temperature for 2 hours, and fluorescence intensity was measured by an Envision plate reader. For cell viability readout that measures cytotoxicity, 4 ul/well of CellTiter-Glo reagent was added into the assay plates using a Flying Reagent Dispenser. After 30 min incubation at room temperature, the luminescence intensity in the plates was measured using a ViewLux plate reader.
Potency is read from the fitted curve at half-maximal effect.

**Q.** Which Potency does the source give for Clc1ccc(C(Cn2ccnc2)OCc2ccsc2Cl)c(Cl)c1 (stereo not given) here?
**A.** inactive

**Q.** With O=C(O)CNC(=O)CNC(=O)CNC(=O)CSC(=O)c1ccccc1 as the molecule, how does the Potency read?
**A.** inactive

**Q.** Which Potency does the source give for CCO[C@@H]1O[C@H](C(COCc2ccccc2)OCc2ccccc2)[C@H](OCc2ccccc2)[C@H]1O (stereo not given in full) here?
**A.** inactive

**Q.** Which Potency does the source give for CNCc1cc(F)ccc1Oc1ccc(Cl)c(Cl)c1 here?
**A.** inactive

**Q.** With C=CCCCCCC as the molecule, how does the Potency read?
**A.** inactive

**Q.** With COC(C)CCO (stereo not given) as the molecule, how does the Potency read?
**A.** inactive

**Q.** Which Potency does the source give for OC(CCN1CCCCC1)(c1ccccc1)C1CCCCC1 (stereo not given) here?
**A.** inactive

**Q.** For Cc1c(Nc2ncccc2C(=O)O)cccc1C(F)(F)F, which Potency is on record?
**A.** inactive

**Q.** With CCC(Cl)C(Cl)C(Cl)CC(Cl)C(Cl)C(C)Cl (stereo not given) as the molecule, how does the Potency read?
**A.** inactive

**Q.** For Cc1cc(-c2ccc(N=Nc3cc(S(=O)(=O)O)c4ccccc4c3N)c(C)c2)ccc1N=Nc1cc(S(=O)(=O)O)c2ccccc2c1N, which Potency is on record?
**A.** inactive

**Q.** With C=CC[N+]1([C@H]2C[C@H]3[C@@H]4CC[C@H]5C[C@H](OC(C)=O)[C@@H](N6CCCCC6)C[C@]5(C)[C@H]4CC[C@]3(C)[C@H]2OC(=O)CC)CCCCC1 as the molecule, how does the Potency read?
**A.** inactive

**Q.** Which Potency does the source give for Cc1coc2ccccc2c1=O here?
**A.** inactive

**Q.** For CCCOc1ccc(S(=O)(=O)N2CCN(CC)CC2)cc1-c1nc2c(CC)n(Cc3ccccn3)nc2c(=O)[nH]1, which Potency is on record?
**A.** inactive

**Q.** Which Potency does the source give for CCOC(=O)C1=NN(c2ccccc2)C(=O)C1 here?
**A.** inactive

**Q.** With CC(C)CCCCCCN as the molecule, how does the Potency read?
**A.** inactive

**Q.** Which Potency does the source give for O=C(NCC(O)CO)c1c(I)c(C(=O)NCC(O)CO)c(I)c(N(CCO)C(=O)CO)c1I (stereo not given) here?
**A.** inactive

**Q.** For CCCCN(CCO)CCCC, which Potency is on record?
**A.** inactive

**Q.** With CCN1CCOCC1 as the molecule, how does the Potency read?
**A.** inactive

**Q.** With COc1ccccc1OCCNCC(O)COc1cccc2[nH]c3ccccc3c12 (stereo not given) as the molecule, how does the Potency read?
**A.** inactive

**Q.** Which Potency does the source give for O=[N+]([O-])c1ccc(O)cc1 here?
**A.** inactive

**Q.** With CCCCCCCCCCCCCCCCCC[N+](C)(C)Cc1ccccc1 as the molecule, how does the Potency read?
**A.** 20.6 µM (active)

**Q.** Which Potency does the source give for CC1CN(c2ccccc2)NC1=O (stereo not given) here?
**A.** inactive

**Q.** Which Potency does the source give for CCOC(=O)CC(=O)c1ccccc1 here?
**A.** inactive

**Q.** Which Potency does the source give for CCCCCC(C)O (stereo not given) here?
**A.** inactive

**Q.** For O=C(CS(=O)Cc1ccco1)NC/C=C\COc1cc(CN2CCCCC2)ccn1 (stereo not given), which Potency is on record?
**A.** inactive

**Q.** Which Potency does the source give for CCOc1ccc(OCC)c(Cl)c1 here?
**A.** inactive

**Q.** With COc1ccc(S(=O)(=O)Nc2nnc(CC(C)C)s2)cc1 as the molecule, how does the Potency read?
**A.** inactive

**Q.** With CC(CN(CCN(CC(C)OCCO)CC(C)OCCO)CC(C)OCCO)OCCO (stereo not given) as the molecule, how does the Potency read?
**A.** inactive

**Q.** With CN(C)CC[C@@H](c1ccc(Cl)cc1)c1ccccn1 as the molecule, how does the Potency read?
**A.** inactive

**Q.** With C=C(C)C(=O)OCc1ccccc1 as the molecule, how does the Potency read?
**A.** inactive

**Q.** With CC1(C)CC(O)CC(C)(C)N1[O] as the molecule, how does the Potency read?
**A.** inactive

**Q.** With COc1ccc(Cc2cnc(N)nc2N)cc1OC as the molecule, how does the Potency read?
**A.** inactive

**Q.** With N#Cc1ccccc1O as the molecule, how does the Potency read?
**A.** inactive

**Q.** For CC[N+](C)(CC)CC, which Potency is on record?
**A.** inactive

**Q.** For CCCC(C)CC (stereo not given), which Potency is on record?
**A.** inactive

**Q.** Which Potency does the source give for CCO[Si](CCCS)(OCC)OCC here?
**A.** inactive

**Q.** For CO/N=C(/C(=O)N[C@@H]1C(=O)N2C(C(=O)O)=C(Cn3nnc(C)n3)CS[C@H]12)c1csc(N)n1, which Potency is on record?
**A.** inactive

**Q.** Which Potency does the source give for O=C(c1ccc(O)c(O)c1)c1ccc(O)cc1O here?
**A.** inactive

**Q.** For Cc1ccc2nc(-c3ccc(N)cc3)sc2c1S(=O)(=O)O, which Potency is on record?
**A.** inactive

**Q.** Which Potency does the source give for CCCOCC(C)OCC(C)O (stereo not given) here?
**A.** inactive
